# Out of some 220,000 compounds screened, about 2,000 (0.91%) were called active. Another 2% or so got no clear call; they are omitted. Rule as the data show it: inconclusive = inhibition above about 80% without an active follow-up result; inactive = below that; test concentration not stated here. These entries were drawn from the full list. Entries with a potency or affinity are not part of this list.
# Test: M. tuberculosis H37Rv growth inhibitors, H37Rv strain (AID 1626);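 also: bacteria incubated seven days before Alamar blue readout; 0% = bacteria only wells and 100% = bacteria with antibiotic wells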
# Details: hits give high values, concentration not given here
row,Structure (SMILES),inhibition
1,COC(=O)c1ccc(CNC(=O)COc2ccccc2Br)o1,5.3% (inactive)
2,CC[n+]1ccccc1/C=C/Nc1ccccc1,-7.49% (inactive)
3,O=C(CSc1nccc(=O)[nH]1)Nc1ccc2c(c1)OCCO2,31.1% (inactive)
4,O=C(CSc1nccc(=O)[nH]1)Nc1ccc(F)c(Cl)c1,-0.08% (inactive)
5,S=c1[nH]nc(-c2ccncc2)n1/N=C/C(Cl)=C\c1ccccc1,6.36% (inactive)
6,COc1cc(CNc2ncn[nH]2)ccc1OCc1cccc(C)c1,5.16% (inactive)
7,COc1ccc(O)c(C(=O)c2cnc3c(c2)CN(C)C(=O)N3)c1,-1.06% (inactive)
8,CC1(C)CC(NC(=O)c2ccccn2)CC(C)(C)N1O,1.26% (inactive)
9,S=C1NCCNC(=S)NCCOCCOCCOCCN1,-1.99% (inactive)
10,Cc1cc(NCCCn2ccnc2)n2ncc(-c3ccccc3)c2n1,18.5% (inactive)
11,Clc1ccc(-n2ncc3c(NCCCn4ccnc4)ncnc32)cc1,-5.48% (inactive)
12,Cc1cc(NCCCN2CCOCC2)n2ncc(-c3ccccc3)c2n1,7.39% (inactive)
13,CC(C)(C)c1cc(-n2ccnc2)n2ncc(-c3ccc(Cl)cc3)c2n1,6.96% (inactive)
14,COC(=O)c1cc(Br)c(=O)n(CCC2=CCCCC2)c1,-7.27% (inactive)
15,O=C(NC(=S)Nc1ccc(CN2CCOCC2)cc1)c1ccco1,-0.41% (inactive)
16,COc1ccc(-c2[nH]ncc2CN2CCC(N3CCSCC3)CC2)c(F)c1,-0.36% (inactive)
17,Cc1ccc(-c2nn(-c3ccccc3)cc2/C=N/NC(=O)c2ccc(Br)o2)cc1,0.66% (inactive)
18,Clc1cc(Br)ccc1OCCCNCc1ccccc1,23% (inactive)
19,Clc1ccc(Cl)c(OCCCCNCc2ccccc2)c1,11.2% (inactive)
20,Cc1ccc(C)c(OCCCC(=O)Nc2ccc(N3CCOCC3)cc2)c1,-9.52% (inactive)
21,Cn1c(SCC(=O)N2CCOCC2)nnc1-c1cnccn1,-10.3% (inactive)
22,CCCCOc1ccc(C(=O)Nc2cc(C)c(OCC(=O)N3CCOCC3)c(C)c2)cc1,-1.36% (inactive)
23,CCC(C)[C@H](N)c1nnc(SCC(=O)c2ccc(Cl)cc2)o1 (stereo partly specified),-1.21% (inactive)
24,Cn1c(SCCCC(=O)c2ccc(F)cc2)nnc1-c1ccncc1,5.49% (inactive)

row,Structure (SMILES),inhibition
1,CC1=C(CCN2CCN(C3CCCC3)C(CCO)C2)C(C)(C)CCC1 (stereo unspecified),3.37% (inactive)
2,CC1=C(CCN2CCN(C(C)C)C(CCO)C2)C(C)(C)CCC1 (stereo unspecified),1.16% (inactive)
3,CC1(C)Oc2ccc3ccc(=O)oc3c2/C(=C/Nc2ccccn2)C1=O,-6.19% (inactive)
4,COc1ccc(OC)c(CCNC(=O)C(=O)Nc2ccc3nc4n(c(=O)c3c2)CCCCC4)c1,9.2% (inactive)
5,COc1cccc(-c2csc(/C(C#N)=C/Nc3cc4oc5ccccc5c4cc3OC)n2)c1,6.75% (inactive)
6,Cc1ccc(-c2csc(/C(C#N)=C/Nc3ccc4c(c3)OCCO4)n2)cc1,-3.12% (inactive)
7,CCN(CC)CCOC(=O)c1cccc(OC)c1,-3.6% (inactive)
8,COc1cc2c(cc1N/C=C(\C#N)c1nc(-c3ccc(F)cc3)cs1)oc1ccccc12,5.47% (inactive)
9,COc1ccc(-c2csc(/C(C#N)=C/Nc3ccc4c(c3)OCCO4)n2)cc1,5.83% (inactive)
10,N#C/C(=C\Nc1ccc2c(c1)OCCO2)c1nc(-c2ccccc2)cs1,-0.56% (inactive)
11,Cn1c(=O)c2c(ncn2CC(=O)OCC(=O)NCc2ccc(Cl)cc2)n(C)c1=O,-4.25% (inactive)
12,CCOC(=O)CSC(CC)C(=O)Nc1nnc(CC)s1 (stereo unspecified),8.43% (inactive)
13,Cc1cc(Cl)ccc1N(CC(=O)NCc1ccc2c(c1)OCO2)S(C)(=O)=O,-3.37% (inactive)
14,O=C(CCC(=O)c1cccs1)OCc1nc2ccccc2s1,-8.64% (inactive)
15,CC[C@@H](CO)C1CC2NC3CC4(c5ccccc5N(C)[C@@H]24)C(O)C31 (stereo partly specified),-2.7% (inactive)
16,COc1ccc(/C=N/N2C(=O)c3ccccc3C2=O)cc1,1.55% (inactive)
17,CCCCC(=O)Nc1nc(C)c(-c2csc(Nc3ccccc3OC)n2)s1,6.85% (inactive)
18,CCCCCC(=O)Nc1nc(C)c(-c2csc(Nc3ccccc3OC)n2)s1,3.41% (inactive)
19,CCN(CC)CCCN1C(=O)C(O)=C(C(=O)c2cc3ccccc3o2)C1c1ccccn1 (stereo unspecified),-1.65% (inactive)
20,Cc1ccc(NC(=O)CSCC#N)cc1,-3.07% (inactive)
21,CC(=O)Nc1ccc(S(=O)(=O)NCCC(=O)Nc2ccc(C)c(Cl)c2)cc1,1.88% (inactive)
22,Cc1ccc(S(=O)(=O)NCCC(=O)Nc2ccc(Cl)c(Cl)c2)cc1C,68.7% (inactive)
23,N#CCSCC(=O)Nc1ccc(Cl)cc1,-6.68% (inactive)
24,O=C(Nc1cccc(S(=O)(=O)NC2=NCCCCC2)c1)c1cc(-c2ccncc2)nc2ccccc12,5.09% (inactive)

row,Structure (SMILES),inhibition
1,CNc1nc(N)c(C(=O)C23CC4CC(CC(C4)C2)C3)s1,7.78% (inactive)
2,CC1CN(c2ncc(/C=N/NC(=O)c3ccccc3O)s2)CC(C)O1 (stereo unspecified),48% (inactive)
3,c1ccc(OCCOCCN2CCOCC2)cc1,8.38% (inactive)
4,OCCOCCN1CCN(C(c2ccccc2)c2ccc(Cl)cc2)CC1 (stereo unspecified),-10.7% (inactive)
5,O=C(NN1CCN(Cc2ccccc2)CC1)c1ccc(Cl)cc1,-1.31% (inactive)
6,CCOc1ccc(-c2nnc(-c3ccccc3)o2)cc1,8.69% (inactive)
7,O=C(COc1cc(O)c2c(=O)cc(-c3ccccc3)oc2c1)c1ccccc1,-4.52% (inactive)
8,CCOC(=O)Cc1nnc(-c2ccccc2)o1,-3.07% (inactive)
9,CCOC(=O)c1cc(=O)c2ccc(OCC(=O)Nc3ccccc3)cc2o1,3.25% (inactive)
10,CCc1ccc(C(=O)COC(=O)c2ccc(-c3nnc(-c4ccccc4)o3)cc2)cc1,-8.3% (inactive)
11,NC(=O)COc1ccc2oc(-c3ccccc3)cc(=O)c2c1,1.94% (inactive)
12,CCOC(=O)c1cccc(COC(=O)c2cccc(-c3nnc(-c4ccccc4)o3)c2)c1,2.8% (inactive)
13,CC(C)(C)OC(=O)COc1cc(O)c2c(=O)cc(-c3ccccc3)oc2c1,5.56% (inactive)
14,C#CCn1c(=NC(=O)c2ccc(Br)s2)sc2cccc(OC)c21,49.8% (inactive)
15,CCn1c(=O)cc(SCC(=O)N2CCN(c3ccccc3OC)CC2)c2ccccc21,-4.03% (inactive)
16,COP(=O)(NC(=O)C(Cl)(Cl)Cl)OC,-4.54% (inactive)
17,Cc1ccc(SCC(=O)Nc2ccc(N3CCN(c4ccccc4)CC3)c(F)c2)cc1,3.11% (inactive)
18,CS(=O)(=O)NCCNc1ccc(C(F)(F)F)cc1[N+](=O)[O-],-3.33% (inactive)
19,COc1ccc(C2CC(=O)C(C=NCCO)=C(O)C2)cc1OC (stereo unspecified),-9.01% (inactive)
20,CN(CCc1cnn(C)c1)Cc1cn[nH]c1-c1ccc(-c2ccccc2)cc1,3.7% (inactive)
21,Cc1c(NC(=O)/C(=C\c2ccccc2)NC(=O)c2ccccc2)c(=O)n(-c2ccccc2)n1C,-13.7% (inactive)
22,COc1ccc(OCC(=O)N/N=C2\CCCc3ccccc32)cc1,1.63% (inactive)
23,O=C(NNS(=O)(=O)c1ccccc1Cl)c1nn(-c2ccc(F)cc2)ccc1=O,2.66% (inactive)
24,CCOc1ccc(-c2nnc(-c3ccncc3)o2)cc1,7.35% (inactive)

row,Structure (SMILES),inhibition
1,O=C(O)C(Oc1ccc2c(-c3ccccc3)cc(=O)oc2c1)c1ccccc1 (stereo unspecified),-7.84% (inactive)
2,CC(Oc1ccc2c(-c3ccccc3)cc(=O)oc2c1)C(=O)O (stereo unspecified),-19.3% (inactive)
3,CCOc1ccc(-c2nnc(-c3ccc(OC)cc3)o2)cc1,3.3% (inactive)
4,O=C(O)COc1ccc2c(-c3ccccc3)cc(=O)oc2c1,-6.46% (inactive)
5,CCOC(=O)C(Oc1ccc2c(-c3ccccc3)cc(=O)oc2c1)c1ccccc1 (stereo unspecified),15.1% (inactive)
6,N#Cc1ccc(NC(=O)c2cc(-c3cccs3)on2)cc1,-3.45% (inactive)
7,Cc1cc(C(=O)CSc2nnc(-c3ccc(Cl)cc3)n2C)c(C)n1CC1CCCO1 (stereo unspecified),-5.79% (inactive)
8,CCn1c(=O)c(=O)[nH]c2cc(C(=O)NC3CCCC3)ccc21,-14.3% (inactive)
9,COC(=O)c1cc(C)nc(Sc2ccccc2NC(C)=O)n1,-6.62% (inactive)
10,Nc1ncc2c(n1)-c1ccccc1CC2,4.21% (inactive)
11,COc1ccc(-c2cnc(N)nc2-c2ccc(OC)cc2O)cc1,-8.12% (inactive)
12,Cc1nnc(NC(=O)CSc2ccc(-c3ccccn3)nn2)s1,-8.09% (inactive)
13,Cc1ccc(CNC(=O)CSc2ccc(-c3ccccn3)nn2)cc1,9.75% (inactive)
14,Cc1ccc(-c2ccc(SCC(=O)Nc3cc(C)on3)nn2)cc1,1.42% (inactive)
15,CCOC(=O)c1ccccc1NC(=O)CSc1ccc(-c2cccnc2)nn1,1.73% (inactive)
16,Cc1nonc1NC(=O)CSc1ccc(-c2ccccc2)nn1,29.3% (inactive)
17,Cc1csc(NC(=O)CSc2ccc(-c3ccccc3)nn2)n1,-4.14% (inactive)
18,CCOC(=O)c1ccc(NC(=O)CSc2ccc(-c3ccncc3)nn2)cc1,78% (inactive)
19,CC(=O)Nc1cccc(NC(=O)CSc2ccc(-c3ccccn3)nn2)c1,5.52% (inactive)
20,CC(C)CNC(=O)c1cccc(NC(=O)C(C)Oc2ccccc2)c1 (stereo unspecified),9.89% (inactive)
21,COc1cc(CNC2CCCCCC2)cc(OC)c1,9.94% (inactive)
22,Cc1nc(-c2ccc(Cl)cc2)sc1C(=O)NNC(=O)C(C)C,-5% (inactive)
23,CCC1CCCCN1C(=O)COc1c(Br)cc(Br)c2cccnc12 (stereo unspecified),-13.3% (inactive)
24,CCn1nc(C(=O)Nc2ccc(S(=O)(=O)Nc3ncccn3)cc2)c2ccccc2c1=O,1.39% (inactive)

# — PubChem BioAssay AID1626 (SRMLSC, 2009)
